From PubChem BioAssay (EPA / NIEHS)
The source made the active and inactive calls. Rule for the calls: active = hit-call score of the fitted dose curve at least 0.9, where 1 is the maximum; inconclusive = response in the unintended direction; inactive = score below 0.9.

Each compound was assayed against Estrogen receptor beta (Homo sapiens) (UniProt Q92731) (assay: OT_ER_ERbERb_1440: Odyssey Thera (OT) 24-hour HEK293T Protein-Complementation Assay for Estrogen Receptor-beta/-beta Homodimer (AID 2283380);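 note: fluorescence gain from ER beta LBD homodimer complementation read by laser scanning cytometry; scored as signal increase over DMSO baseline for both agonists and antagonists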).
Sequence of Estrogen receptor beta (Homo sapiens) (Q92731 whole entry, looked up, the tested form may be a part): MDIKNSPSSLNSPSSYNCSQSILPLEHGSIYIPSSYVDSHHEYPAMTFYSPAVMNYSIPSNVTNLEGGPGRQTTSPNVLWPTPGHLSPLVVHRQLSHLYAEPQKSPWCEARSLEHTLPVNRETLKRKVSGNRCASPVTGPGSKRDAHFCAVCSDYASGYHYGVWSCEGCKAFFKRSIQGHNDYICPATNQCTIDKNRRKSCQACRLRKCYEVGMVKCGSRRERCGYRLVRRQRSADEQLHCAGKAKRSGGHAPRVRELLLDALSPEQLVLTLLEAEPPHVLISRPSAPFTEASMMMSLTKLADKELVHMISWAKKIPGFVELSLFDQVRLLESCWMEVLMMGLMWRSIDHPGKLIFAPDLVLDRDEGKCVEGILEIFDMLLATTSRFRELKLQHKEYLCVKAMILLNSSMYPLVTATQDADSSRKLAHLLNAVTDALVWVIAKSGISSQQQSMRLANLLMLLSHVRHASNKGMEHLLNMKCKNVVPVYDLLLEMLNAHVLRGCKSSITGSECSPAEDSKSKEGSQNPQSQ
In short: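 Fluorescence increase, nuclear for agonists or whole-cell for antagonists, relative to DMSO vehicle, quantified by laser scanning cytometer after fixation and Draq5 staining. Readout from 24 h treatment of HEK293T cells carrying complementation-paired ER beta LBD (aa 310-547).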
`CCCCC(CC)COC(=O)c1ccc(O)cc1` (stereo not given) was tested, and the AC50 was 1.92 µM (active). With `C#CC(C)(O)CC(C)C` (stereo not given) the outcome was “inactive”. With `CCCCC(CC)COC(C)=O` (stereo not given) the outcome was “inactive”. `C[Si](C)(C)O[Si](C)(C)C` was tested, and the outcome was “inactive”. In the case of `Clc1ccc(C(c2ccccc2Cl)C(Cl)Cl)cc1` (stereo not given), the AC50 is reported as 5.53 µM (active). With `CC(CN=Cc1ccccc1O)N=Cc1ccccc1O` (stereo not given) the outcome was “inactive”. `COc1ccccc1N=Nc1c(S(=O)(=O)O)cc2cc(S(=O)(=O)O)cc(NC(C)=O)c2c1O` was tested, and the outcome was “inactive”. In the case of `CCCCCCC(C)(C)S`, the outcome is reported as “inactive”. In the case of `CCCC(=O)OC(C)(C)Cc1ccccc1`, the outcome is reported as “inactive”. In the case of `OCC#CCO`, the outcome is reported as “inactive”. In the case of `CCCCCCCC(=O)OCC(O)CO` (stereo not given), the outcome is reported as “inactive”. For `C=Cc1ccc(C)cc1`, the outcome was “inactive”. `O=P(O)(O)O` was tested, and the outcome was “inactive”. `CN1C(=O)c2ccccc2C1=O` was tested, and the outcome was “inactive”. `O=C(c1ccccc1)C(O)c1ccccc1` (stereo not given) was tested, and the outcome was “inactive”. For `CC(C)Nc1nc(N)nc(Cl)n1`, the outcome was “inactive”. `C=C(C)[C@@H]1CC=C(C)C(=O)C1` was tested, and the outcome was “inactive”. In the case of `CCCCCC(C)=O`, the outcome is reported as “inactive”. `ON=C1CCCCC1` was tested, and the outcome was “inactive”. `OC[C@H]1O[C@@H]2O[C@H]3[C@H](O)[C@@H](O)[C@@H](O[C@H]4[C@H](O)[C@@H](O)[C@@H](O[C@H]5[C@H](O)[C@@H](O)[C@@H](O[C@H]6[C@H](O)[C@@H](O)[C@@H](O[C@H]7[C@H](O)[C@@H](O)[C@@H](O[C@H]8[C@H](O)[C@@H](O)[C@@H](O[C@H]9[C@H](O)[C@@H](O)[C@@H](O[C@H]1[C@H](O)[C@H]2O)O[C@@H]9CO)O[C@@H]8CO)O[C@@H]7CO)O[C@@H]6CO)O[C@@H]5CO)O[C@@H]4CO)O[C@@H]3CO` was tested, and the outcome was “inactive”. `Nc1ccc2cc(S(=O)(=O)O)cc(O)c2c1N=Nc1ccccc1C(F)(F)F` was tested, and the outcome was “inactive”. In the case of `C=C[Si]1(C)O[Si](C)(C=C)O[Si](C)(C=C)O[Si](C)(C=C)O1` (stereo not given), the outcome is reported as “inactive”. `O=Cc1ccccc1S(=O)(=O)O` was tested, and the outcome was “inactive”. With `CN1CCOCC1` the outcome was “inactive”. In the case of `CCC(=O)O[C@@H]1C[C@H]2CC[C@]1(C)C2(C)C`, the outcome is reported as “inactive”. For `[O-]n1ccccc1=S.[O-]n1ccccc1=S.[Zn+2]`, the outcome was “inactive”. With `COC(=O)c1ccc(C)cc1C1=NC(C)(C(C)C)C(=O)N1` (stereo not given) (tested in a mixture with another compound) the outcome was “inactive”. With `CCOc1ccccc1O` the outcome was “inactive”. For `CC1CC(O)CC(C)(C)C1` (stereo not given), the outcome was “inactive”. For `CN(C)c1cccc(O)c1`, the outcome was “inactive”.
